The results in this text go back to the supplement of paper PMC11417369.

Over roughly 25,000 sequences, “ln(normalized median fluorescence intensity)” has its median near 7.1; the highest 2% begin near 10. The entries come from a sample that favours the highest values as a whole.

This experiment has as its system PfSIP2 AP2 domain 1 (GST-tagged). Kind of experiment: gcPBM binding intensity (ln(normalized median fluorescence intensity)); higher = stronger DNA binding. An outline of the steps: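 After 1 h on an Agilent 4 × 180k array of primer-extended double-stranded 36-bp intergenic genomic probes and negative controls, bound GST-tagged P. falciparum DNA-binding domains were detected with Alexa488 anti-GST antibody and scanned at 488 nm. The domains had been expressed in E. coli, and binding took place in 1× PBS with 1% milk, 0.2 mg/ml BSA, 0.5% salmon testes DNA and 0.03% Triton X-100. Binding intensity is the highest Masliner-normalised natural-log median intensity across replicate spots of either probe orientation.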
Turning to “CTTTCTATATAAAATCGTACATATATAATATTATAT [XGTACX_site5807]”, the “gcPBM binding intensity (ln)” value amounted to 7.3.
Consider “TAAGTATAATATTGATGTACATATAATAACTTGTAT [XGTACX_site417]”, for which the “gcPBM binding intensity (ln)” value was found to be 7.03.
As for “ATCATATATTATTTATGTACTTATTTATAATAATAT [XGTACX_site8257]”, the figure is 7.06; as for “CCATAGATATTTTATACACACATATAATATATTAAT [CACACA_site373]”, 7.17; as for “AAAAATATAAACTGCACACACACAAAAAAAGAAAAA [CACACA_site648]”, 7.25.
To “AGGTAGAAAAAAGACACACACATTAGATATTTATAT [CACACA_site6313]” belongs 6.87.
To “AAAAAAAAATATAACAGTACATAAACATATGAATAT [XGTACX_site7093]” belongs 6.91.
On to “GAAAGGACAAGAATAGTGCACATGCAATGTTATTTT [GTGCAC_site9985]”, for which the “gcPBM binding intensity (ln)” value was 9.8.
As for “AGTGCATAATATTTATGTACGTATCACATATATTTT [XGTACX_site5166]”, the “gcPBM binding intensity (ln)” value came to 9.05.
“CCATATAATATGAACAGTACACACAAAATAAATTCG [XGTACX_site7590]”: the “gcPBM binding intensity (ln)” value amounted to 7.08.
For “AAGAGGATACACAATGTGCACTTTTTTTTTTTTTTT [GTGCAC_site9415]”, the “gcPBM binding intensity (ln)” value was found to be 10.5.
As for AATTTATATAATTTTGTGCACAATATTCATGTATAT, the figure is 8.93.
To “TATTCAAAAATATAAACAATGAAACAGTATAATATG [CACACA_negctrl_site1482]” belongs 7.09; to “ATAAATAATATATATACACACATATCTATACATATT [CACACA_site487]”, 7.05; to “TAATCATAACTTGATACGCACACGTTATATAAATAA [CACACA_site1579]”, 7.02.
As for “ATAAAAAAAAAATAATGTACTTATATATATATATAT [XGTACX_site8282]”, the figure is 9.32.
Turning to “AATATAATATAATGCACACATAAACAAAAAAAAAAT [CACACA_site1304]”, the “gcPBM binding intensity (ln)” value came to 7.53.
Consider “TTAACGCTTATTTTTTGTACTTATTTTATTTTAAAT [XGTACX_site3977]”, for which the “gcPBM binding intensity (ln)” value was found to be 7.22.
As for “AATATTACAATTTGGTGTACAGGTGCACATGCCTCA [XGTACX_site1730]”, the figure is 11.5; as for “ATTTTATGAAATGTTGCACACAAAAAACAACATGTT [CACACA_site8408]”, 7.66.
To “TAGAATAAATTAATTACACACGGAATTATATATATA [CACACA_site1616]” belongs 7.83.
To “CTATTAAAAAAATTATGTACACAACGTCTCTATATA [XGTACX_site4813]” belongs 7.01; to “ATACATATTAACAAGGTGCAAATGGATTTCATAAAA [GTGCAC_site9775]”, 10.7; to ATATTTTATATAATAGTGCAAATAATATTAAATAAT, 8.4.
On to “AAAAAAACAACATGCACACGCACACCCAAAAAAAGC [CACACA_site72]”, for which the “gcPBM binding intensity (ln)” value was determined as 7.96.
As for “TTATTAAATTCATAAGTGCATTTATGATTAATTTTT [GTGCAC_site9749]”, the figure is 9.08.
To “ATTAATTTTATATATGCACACAAAATATGTTCATAT [CACACA_site9350]” belongs 7.13; to “ATGCAAAATAAAGAAGCACACAAAAATGAAATATAT [CACACA_site9217]”, 7.2; to TATGTTTTTACGTGTGTGCACTTTGTAGAGATAAGT, 10.7.
As for TATTAATATATAGTAGTGCAATAAAGATATACTGAA, the figure is 8.3; as for “AAACATTTATCAATGAATCTTTTAATAAGTGTAAAG [XGTACX_negctrl_site80]”, 6.79.
Consider “AATAATAATAAAAAGGTGCTGAAATATTTTTATTAT [GTGCAC_site9763]”, for which the “gcPBM binding intensity (ln)” value stood at 8.38.
As for “AAAATTTATATAGGCACACAAATAAATTAATACATA [CACACA_site1418]”, the figure is 6.76; as for “CAAAATTAATAAGTCACACACACATCTATAATATAT [CACACA_site6519]”, 6.78.
For “TTTTTTTTTAATAAAATTATAATAAATATGAAATTA [XGTACX_negctrl_site369]”, the “gcPBM binding intensity (ln)” value was found to be 6.67.
Regarding “TTATAAATATAATTTTGTACATATATATATATATAC [XGTACX_site5064]”, the “gcPBM binding intensity (ln)” value amounted to 7.39.
To “TATACCTTAATATACACACATACATATATATATATA [CACACA_site1339]” belongs 9.12; to “ACAAGCTTTCATAAGGTGCAATGATTTAACAAAAAA [GTGCAC_site9726]”, 10.1.
As for “TAGAATGTATGTAGTGCACACCTCTATAATATATTA [CACACA_site1873]”, the figure is 10.7.
To “GTTAACAAATAATGCACACAAATGGATAAAATTATA [CACACA_site3725]” belongs 7.68; to TATATACATGTGAGAGTGCATATAGACATAAAAAAT, 8.96; to “AAAAAAAAATTATTCACACATATATATATATATATA [CACACA_site5579]”, 9.38.
As for “TTTTATTTATCTAATTGTACTCATTCTTTTTTGATG [XGTACX_site2876]”, the “gcPBM binding intensity (ln)” value worked out at 6.88.
As for TCATAGGGGTAGAAGGTGCAATAAAAAAGAAGAAAA, the figure is 10.7.
To “AAAAAAATTAATAATGTGCACTTTTTAGTATTTTTA [GTGCAC_site9744]” belongs 10.3; to “AATCATAAACATTATGCACACAAAAATAAAAAAAAA [CACACA_site8289]”, 7.36.
With “TATAAATACATACGTACACACAAATATTAAAATATA [CACACA_site5129]”, the “gcPBM binding intensity (ln)” value amounted to 7.35.
To AGAATTAAAATAAAGGTGCATTTTTTTGTTTCATGT belongs 11.
To “ATTATATAACAAAATAGTACATATATTTATTACATC [XGTACX_site336]” belongs 6.99.
As to “TGAACTCACGAGCACACACACACATATATATATATA [CACACA_site8248]”, the “gcPBM binding intensity (ln)” value came to 9.18.
To “TATATATATAATGTTTGTACATATTAAATATATATG [XGTACX_site407]” belongs 8.3; to “TACTATATCGATACCAGTACAGATTTATAAATAATA [XGTACX_site7491]”, 6.94.
Consider “TGTGCACGTTCTGTGACACACATTTAAATGTGCTTA [CACACA_site176]”, for which the “gcPBM binding intensity (ln)” value amounted to 10.7.
As for “AAAAGTAACAAAGCTACACACATTTAAATAAACATA [CACACA_site1421]”, the figure is 6.94.
To “TTTTGTTTATGTGTGCATTATATTATATTTTTTATT [TGCATGCA_negctrl_site146]” belongs 7.83; to “AAAAAAAAAATTTAGGTGCATACAAATAAATTATAT [GTGCAC_site9521]”, 9.85; to CAATTATTGTAATGCATGCACTGAATATAAAAAGAA, 9.18.
For “ATTATGCACGGACACACACACACACCCCTAAAAAAT [CACACA_site5426]”, the “gcPBM binding intensity (ln)” value was found to be 7.88.
As for “CTTAAATTAATTTGGGTGCATATATTTGTACACATT [GTGCAC_site9948]”, the “gcPBM binding intensity (ln)” value came to 10.9.
To “ATATATATTAATATTTGTACATAAAATTATTTCAAT [XGTACX_site5364]” belongs 7.14; to TTTATTTATGTGTGGGTGCATATACGTATGATGTAT, 10.6.
For “AAATATAATATATGCACACATACATACAGATATATA [CACACA_site4235]”, the “gcPBM binding intensity (ln)” value turned out to be 7.09.
